The structures appear in SMILES notation. Activity calls are given as the source filed them. Calls follow the shape of the dose curve; as a rule, active = well fitted curve in the direction sought with a large enough effect; inactive = no such curve, though single readings can be large or run the other way.

This is an account of results in PubChem BioAssay AID624388 (National Center for Advancing Translational Sciences (NCATS), 2012).

The target of the experiment is Pyruvate kinase PKLR (Homo sapiens) (UniProt P30613). Put plainly: qHTS for Activators of Human Muscle Isoform 2 Pyruvate Kinase (PK): Extended Characterization using Reticulocyte PK Probe 2. The conditions noted are these: purified hPK-R, ATP production, Kinase-Glo luminescence; series mostly up to 58 µM. An excerpt: Human pyruvate kinase reticulocyte (hPK-R) enzyme was supplied as a highly purified (>95% pure) preparation from Structural Genomics Consortium in Toronto (Ontario, Canada) and assayed for its ability to generate ATP from ADP using phosphoenolpyruvate (PEP) as a substrate. ATP generation was detected in a coupled reaction by luciferase-mediated luminescence, an ATP-dependent process. Pyruvate kinase substrates, PEP and ADP, were present in the assay at Km and approximately 10-fold below Km respectively. The enzyme was assayed at an intermediate level of activity to screen for both inhibitors and activators. NIH Chemical Genomics Center [NCGC] NIH Molecular Libraries Probe Centers Network [MLPCN] MLPCN Grant: MH085679 Assay Submitter (PI): Matthew G. Vander Heiden, Harvard Medical School
Chain of Pyruvate kinase PKLR (Homo sapiens) (P30613 whole entry, looked up, canonical isoform): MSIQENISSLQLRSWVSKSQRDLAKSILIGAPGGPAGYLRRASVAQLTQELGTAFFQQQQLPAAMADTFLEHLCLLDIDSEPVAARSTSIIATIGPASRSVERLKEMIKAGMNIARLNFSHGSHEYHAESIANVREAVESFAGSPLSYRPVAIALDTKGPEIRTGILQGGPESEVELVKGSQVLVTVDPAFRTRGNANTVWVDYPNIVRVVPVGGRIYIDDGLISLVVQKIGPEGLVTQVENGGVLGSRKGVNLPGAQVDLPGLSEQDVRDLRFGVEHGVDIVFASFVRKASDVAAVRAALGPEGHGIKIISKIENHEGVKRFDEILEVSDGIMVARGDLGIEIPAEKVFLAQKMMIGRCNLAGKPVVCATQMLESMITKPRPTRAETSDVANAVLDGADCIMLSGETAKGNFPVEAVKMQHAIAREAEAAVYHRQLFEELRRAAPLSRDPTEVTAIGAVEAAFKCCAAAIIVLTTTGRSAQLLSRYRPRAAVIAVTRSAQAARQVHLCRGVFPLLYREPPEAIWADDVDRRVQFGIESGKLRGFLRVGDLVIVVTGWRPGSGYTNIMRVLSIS
Three uL of substrate mix (at r.t.) in assay buffer (50 mM Imidazole pH7.2, 50 mM KCl, 7 mM MgCl2, 0.01% Tween 20, 0.05% BSA) was dispensed into white solid bottom 1,536 well microtiter plates so that the final concentrations of substrates in the assay were 0.1 mM ADP and 0.5 mM PEP. 23 nL of compound were delivered by a pin tool and 1 uL of enzyme mix (final concentration of 0.1 nM) in assay buffer (4 degree Celsius) was added. Plates were incubated at room temperature for 1 hour. Two uL of detection mix (Kinase-Glo, Promega; at 4 degree Celsius protected from light) was added and luminescence read by a ViewLux (Perkin Elmer) at 1 second exposure/plate. Data were normalized to the uninhibited (row 31). Additionally, a no enzyme and 5-fold enzyme control was dispensed in row 32, split equally between the two conditions.
(Quantitative high-throughput screening tests each substance at several concentrations.)
Regarding `COc1cccc(Cn2ncc3c4sc(S(C)=O)cc4n(C)c3c2=O)c1` (centres undefined), the result was inactive.

Consider `Cc1ccc(NS(=O)(=O)c2ccc3c(c2)CCC(=O)N3)cc1C`, for which the outcome was inactive.

In the case of `O=S(=O)(c1ccc2c(c1)OCCO2)N1CCN(S(=O)(=O)c2c(F)cccc2F)CC1`, the compound was classed as inactive.

Consider `Nc1cccc(S(=O)(=O)N2CCCN(S(=O)(=O)c3ccc4c(c3)OCCO4)CC2)c1`, for which the compound was called inactive.
